# Bioassay records: PubChem BioAssay, National Center for Advancing Translational Sciences (NCATS)
# 12-LOX inh – ALOX12 (human) lipoxygenase inhibition; P18054; purified 12hLO, xylenol orange hydroperoxide absorbance; Potency, µM (doses to about 108 µM), inactives show at the highest dose activity change, negative = inhibition, hits mostly inhibitors; 580,000 compounds, 1.1% hits; further: on the % scale 0 is the no-effect control and ±100 the full control effect
# Target sequence (P18054 whole entry, looked up): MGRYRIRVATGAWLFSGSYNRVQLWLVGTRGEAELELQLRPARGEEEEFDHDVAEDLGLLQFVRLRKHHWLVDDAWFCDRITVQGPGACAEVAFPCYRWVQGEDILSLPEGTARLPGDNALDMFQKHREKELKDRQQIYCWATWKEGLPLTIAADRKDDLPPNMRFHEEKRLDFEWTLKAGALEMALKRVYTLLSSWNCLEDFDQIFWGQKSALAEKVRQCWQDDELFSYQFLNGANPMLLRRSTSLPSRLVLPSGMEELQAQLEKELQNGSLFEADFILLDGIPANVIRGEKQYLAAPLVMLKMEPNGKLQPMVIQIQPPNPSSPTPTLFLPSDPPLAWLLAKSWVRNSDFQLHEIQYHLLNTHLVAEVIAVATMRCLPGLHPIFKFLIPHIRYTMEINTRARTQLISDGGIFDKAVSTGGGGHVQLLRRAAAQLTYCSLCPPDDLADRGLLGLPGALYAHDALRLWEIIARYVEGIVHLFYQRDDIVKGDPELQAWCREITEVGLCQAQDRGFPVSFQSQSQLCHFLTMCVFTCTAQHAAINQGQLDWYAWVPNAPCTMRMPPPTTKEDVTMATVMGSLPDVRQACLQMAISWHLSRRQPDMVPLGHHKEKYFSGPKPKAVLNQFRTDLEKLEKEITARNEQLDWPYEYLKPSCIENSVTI
#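 Purified human 12hLO (150 nM final) in 25 mM Hepes, 0.01% Triton X-100, pH 7.0 was preincubated 15 min at room temperature with compound. Then 40 uM arachidonic acid was added, 30 min. Hydroperoxide was read by Fe-XO absorbance ratio 573/405 nm.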
# JMJD2A Tudor inh – JMJD2A Tudor domain (human) inhibition; 390,000 compounds, 4.4% hits; O75164; Potency, µM (highest dose often 114 µM), without a hit: top-dose activity change, negative = inhibition, actives largely listed as inhibitors; AlphaScreen JMJD2A-Tudor / H3K4me3 peptide binding; further: on the % scale 0 is the no-effect control and ±100 the full control effect; nearly all actives have a fitted effect of over 50% in size
# Sfp PPTase inh – blocks B. subtilis Sfp PPTase activity. Biochemical Sfp PPTase activity, qHTS. Potency, µM, for inactives: largest response in the series, negative = inhibition, most hits filed as inhibitors. 310,000 compounds, 3.5% hits. AID 1490;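 further: the enzyme is Sfp with the accession as filed and its product quenches rhodamine fluorescence; 0% = enzyme reaction without inhibitor and -100% = no enzyme wells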
#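 Compounds were incubated with enzyme (final 15 nM) for 15 min at room temperature before substrate addition started the reaction. Fluorescence at 525 nm excitation, 598 nm emission was recorded immediately and after 30 minutes.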
# G9a block – G9a (human) methyltransferase inhibition. Q96KQ7. G9a H3K9 monomethylation, AlphaScreen, 2 h. Potency, µM (doses to about 102 µM), for inactives: at the highest dose activity, negative = inhibition, usual class: inhibitors. 350,000 compounds, 8.8% hits. AID 504332; further: on the % scale 0 is the no-effect control and ±100 the full control effect; nearly all actives have a fitted effect of over 75% in size
#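 Methyltransferase reactions run at room temperature for 2 h (20 nM enzyme, 500 nM biotin-H3K9 peptide, 20 uM SAM) after a 15 min compound preincubation; product detected by AlphaScreen beads and anti-H3K9me1 antibody.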
# HP1b chromo inh – blocks HP1-beta chromodomain binding to methylated histone tails. P83916. AlphaScreen HP1-beta / biotin-H3K9me3 peptide binding. Potency, µM (top dose mostly 114 µM), for the others: top-dose activity change, negative = inhibition, usual class: inhibitors. 390,000 compounds, 0.56% hits. AID 540317; further: nearly all actives have a fitted effect of over 70% in size
#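 Compound inhibition of the preformed complex between 50 nM HP1-beta and 50 nM biotinylated H3K9me3 peptide was read by AlphaScreen. Buffer was PBS pH 7.4 with 0.01% Tween-20. Incubations ran 30 min at room temperature, with 10 ug/mL donor/acceptor beads.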
# BAZ2B block – blocks human BAZ2B | Q9UIF8 | AlphaScreen BAZ2B-H3K14Ac peptide displacement | Potency, µM (top dose mostly 114 µM), for the others: at the top dose activity change, negative = inhibition, most hits filed as inhibitors | 360,000 compounds, 4.4% hits; further: on the % scale 0 is the no-effect control and ±100 the full control effect; nearly all actives have a fitted effect of over 60% in size
#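 Multi-concentration screen (max 110 uM) measuring displacement of acetylated histone H3 peptide from BAZ2B by AlphaScreen, using 50 nM protein, 50 nM peptide and 10 ug/mL streptavidin donor plus Ni-chelate acceptor beads.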
# * marks the source's active call; other numbers are inactive results; ? = inconclusive; / = no result given; [ ] = another dose, or the depositor's remark. Most compounds without a hit are left out; they make up all but 8.7% or so of the library. The call rests on the fitted dose curve; in most records, active means well fitted curve in the direction sought with a large enough effect; inconclusive means small, poorly fitted or top-dose-only effect, or another doubt; inactive means no such curve, though single readings can be large; an effect the other way counts as inactive or inconclusive. Potency means the concentration at half of the fitted maximal effect.
SMILES,12-LOX inh,JMJD2A Tudor inh,Sfp PPTase inh,G9a block,HP1b chromo inh,BAZ2B block
Clc1ccc(CN2CCc3nc(Nc4ccc5c(c4)OCCO5)ncc3C2)cc1,?,28µM*,/,-29%[12.7 µM],-22%,18µM*
CCCC1=C(C(=O)OCC)C(c2ccc(N(C)C)cc2)n2ncnc2N1 (stereo unspecified),0%,?,8%,45µM*,4%,?
COc1cc(OC)cc(C(=O)/C(=C\c2ccco2)c2nc3ccccc3o2)c1,40µM*,/,/,/,/,/
O=[N+]([O-])c1cc(/C=N\Nc2nc(-c3ccccc3)cs2)ccc1O,-28%,?,50µM*,11µM*,?,13µM*
Cc1ccccc1S(=O)(=O)NC1OC(=O)C(Cl)=C1Cl (stereo unspecified),?,?,-28%,-13%[59 µM],23%,?
COc1ccc(C(=O)CC2(O)C(=O)Nc3ccc(F)cc32)cc1 (stereo unspecified),-6%,/,/,/,/,/
CN(C)c1ccc(C(=O)N2CC[C@@H](CC(=O)O)[C@@H](CCN3CCN(c4ccc(F)cc4)CC3)C2)cc1,20%,/,/,/,/,/
CC(=O)NNC(=S)NCc1ccccc1,47%,/,/,/,/,/
COc1ccc(-c2cc3nnc(-c4ccccc4)nc3s2)cc1,-30%,-9%,40µM*,?,30%,-6%
C=CCn1c(SC)nnc1-c1cccc([N+](=O)[O-])c1,8%,-11%,7%,24%[59 µM],33%,9%
COc1cccc(CN(C)CC(=O)NC(=O)NCc2ccco2)c1,17%,89µM*,5%,11%[12.7 µM],50µM*,50µM*
Cc1ccc(N2CCN(C(=O)c3cc4ccccc4[nH]3)CC2)cc1,-50%,/,/,/,/,/
COC(=O)c1cc2sccc2n1CC(=O)N1CCCc2ccccc21,7%,-13%,-11%,-43%[59 µM],4%,-3%
CC1CCN(c2ccc(S(=O)(=O)N3CCC(C)CC3)cc2N)CC1,3%,-14%,5%,3%,22%,-31%[57.1 µM]
CCCCc1nc2cc(C(=O)N3CCCCC3C(=O)OC)ccc2o1 (stereo unspecified),14%,22µM*,16%,17%,11%,-2%
COCC[C@]1(O)CCN(C(=O)c2ccc(Cl)cc2F)C[C@H]1C,39%,/,/,/,/,/
COCCn1c(=S)[nH]c2ccccc21,-17%,-11%[57.1 µM],-6%,40µM*,42%,-37%
O=C(OCn1nnc2ccccc2c1=O)c1ccc(S(=O)(=O)N2CCCc3ccccc32)cc1,32%,/,/,/,/,/
O=S(=O)(N[C@H]1CO[C@H]2[C@@H]1OC[C@@H]2n1nnnc1-c1ccccc1)c1cccc2cccnc12,10%,/,/,/,/,/
N#Cc1ccc(COn2nnc3ccccc32)cc1,-8%,-10%,22%,89µM*,44%,4%
CC(=O)NC1=C(NC2CCS(=O)(=O)C2)C(=O)c2ccccc2C1=O (stereo unspecified),-28%,20µM*,32µM*,1.8µM*,45µM*,-19%
Cc1ccc(C(=O)Nc2sccc2C#N)s1,50µM*,/,/,/,/,/
CCc1ncc(C(=O)N2CCCC(CCc3cccc(C(F)(F)F)c3)C2)cn1 (stereo unspecified),13%,/,/,/,/,/
CC(C)C(=O)NCC12CCCC=C1NC(=O)CC2 (stereo unspecified),24%,/,/,/,/,/
CCc1ccc(S(=O)(=O)/N=C2\C=C(Nc3cccc(C(=O)O)c3)C(=O)c3ccccc32)cc1,-16%,18µM*,-18%,14µM*,?,10µM*
SMILES,12-LOX inh,JMJD2A Tudor inh,Sfp PPTase inh,G9a block,HP1b chromo inh,BAZ2B block
CCC(c1nc2ccccc2[nH]1)N(C(=O)Cc1cc(OC)cc(OC)c1)c1ccc(N2CCOCC2)cc1 (stereo unspecified),1%,/,/,/,/,/
COc1ccc(-c2onc(C)c2C(=O)N(C)Cc2cc(OC)c(OC)c(OC)c2)cc1,4%,/,/,/,/,/
Cc1cccc(Nc2nnc(SCC(=O)c3c(N)n(C4CC4)c(=O)[nH]c3=O)s2)c1,496%,-4%,/,17%[12.7 µM],38%,15%
Cc1ccc(S(=O)(=O)NCc2ccco2)cc1C(N)=O,2%,25µM*,11%,-15%,-9%,-6%
CSc1ncccc1C(=O)NCC(=O)Nc1ccc(F)c(F)c1,0%,-11%,-1%,3.2µM*,29%,0%
O=C(Cc1ccccc1)Nc1ccccc1N1CCCC1,-13%,-30%,0%,56µM*,12%,-35%
CNC(=S)N1N=C(c2ccc(Br)cc2)CC1c1ccc(N(C)C)cc1 (stereo unspecified),-4%,11µM*,26%,7.9µM*,?,10µM*
COc1cc(/C=N/NC(=O)CSc2n[nH]c(=O)[nH]c2=O)cc(OC)c1O,-21%,-3%,5%,35µM*,27%,2%
Cc1cc(C)cc(C(=O)NN2CCOCC2)c1,6%,-7%,9%,12%[59 µM],25%,12%
CCc1nc2nccc(-c3cc4ccccc4o3)n2n1,21%,/,/,/,/,/
CC(=O)c1cccc(NC(=O)C2(c3cccc(Br)c3)CCCC2)c1,-4%,/,/,/,/,/
CC(C)(C)c1ccc(C(=O)N2CCN(C(=O)c3nnn4c3COC(c3ccccc3)C4)CC2)cc1 (stereo unspecified),32%,/,/,/,/,/
O=c1cc(-c2ccc(Cl)cc2)oc(=O)[nH]1,?,-13%,14%,33%[59 µM],32%,-3%
Cn1ccnc1C(NC(=O)Cc1ccc(Cl)cc1Cl)c1ccccc1F (stereo unspecified),12%,/,/,/,/,/
OC(COC1CCCCC1)CN1CCCCC1 (stereo unspecified),-20%,79µM*,-11%,7.9µM*,-20%,56µM*
COc1ccccc1N1CCN(C(=O)COc2ccc(C)cc2Br)CC1,?,-16%,3%,?,15%,-32%
C#CCOCCOCCOCCNc1nc(N2CCOCC2)nc(N2CCN(C(=O)[C@H](Cc3ccc(O)cc3)n3cc([C@@H](N)C(C)CC)nn3)CC2)n1 (stereo partly specified),-3%,?,9%,?,7%,-30%
COc1cc(C(=O)NC(=S)Nc2ccccc2N2CCOCC2)cc(OC)c1OC,/,?,35µM*,14µM*,-10%,40µM*
COc1ccccc1-c1ocnc1C(=O)N1CCN(C(=O)C(c2ccccc2)c2ccccc2)CC1,-9%,-14%,89µM*,-2%[59 µM],-12%,-1%
O=[N+]([O-])c1cc2c(c(CSc3nnc(Nc4ccccc4)s3)c1)OCOC2,-4%,17%,-10%,3.5µM*,25%,-4%
NC(=O)c1c(NC(=O)c2ccncc2)sc2c1CCCCCC2,0%,-18%,1%,-6%,29%,-29%
CC(=O)C1=C(O)C(=O)N(c2ccccn2)C1c1ccccc1[N+](=O)[O-] (stereo unspecified),14µM*,20µM*,-22%,?,29%,?
CN(Cc1nc2ccccc2[nH]1)S(=O)(=O)c1cc(Br)ccc1Br,3%,/,/,/,/,/
O=C(C1CCCCC1)N1CCCC(c2nc3c(nnn3Cc3ccccc3)c(=O)[nH]2)C1 (stereo unspecified),1%,-13%,-7%,29%,14%,7%
Cc1noc([C@@H]2CN(Cc3c(F)cccc3F)C[C@H]2CO)n1,35%,/,/,/,/,/
O=C(Nc1nnc(-c2ccncc2)o1)c1ccc(Br)s1,-10%,?,-6%,-26%,33%,71µM*
